The text below walks through data of PubChem BioAssay AID1851 (National Center for Advancing Translational Sciences (NCATS), 2009).

One may read the AC50 as the concentration at which the activity in the assay is half-maximal.

Among all 16,000 compounds or so, about 5,100 (32%) were called active. About 25% were inconclusive and are not listed. This is one part of the list. Values without a mark were called inactive. Calls come from the whole dose curve; as a rule, active = well fitted curve in the direction sought with a large enough effect; inconclusive = small, poorly fitted or top-dose-only effect, or effect the other way; inactive = no such curve, though single readings can be large or run the other way.
% is set by controls: 0 for no effect and ±100 for the full control effect.

This assay deals with Cytochrome P450 3A4 (Homo sapiens) (UniProt P08684). In words: Cytochrome panel assay with activity outcomes. To be noted: recombinant CYP, pro-luciferin dealkylation, luminescence, p450-cyp3a4; series mostly up to 57.1 µM; activity, negative = inhibition: at the top concentration.
Chain of Cytochrome P450 3A4 (Homo sapiens) (P08684 whole entry, looked up): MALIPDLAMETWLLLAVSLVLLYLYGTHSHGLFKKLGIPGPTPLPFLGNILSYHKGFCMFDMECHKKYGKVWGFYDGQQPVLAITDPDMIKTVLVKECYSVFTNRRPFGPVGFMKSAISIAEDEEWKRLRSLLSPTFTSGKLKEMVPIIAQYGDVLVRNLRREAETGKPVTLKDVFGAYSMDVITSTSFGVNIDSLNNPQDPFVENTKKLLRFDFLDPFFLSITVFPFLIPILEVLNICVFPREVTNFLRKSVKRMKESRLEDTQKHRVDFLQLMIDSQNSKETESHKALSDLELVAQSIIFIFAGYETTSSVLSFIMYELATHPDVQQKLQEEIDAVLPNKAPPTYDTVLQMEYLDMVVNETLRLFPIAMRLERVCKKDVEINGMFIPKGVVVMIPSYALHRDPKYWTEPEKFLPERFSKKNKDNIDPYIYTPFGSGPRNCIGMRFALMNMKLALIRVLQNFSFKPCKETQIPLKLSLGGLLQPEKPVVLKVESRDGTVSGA
With `COCOc1cc(OC)ccc1C(=O)/C=C\c1ccc2c(c1)OCO2`, the AC50 is 1 µM (active). Turning to `Cc1cc(NC(=O)c2cccc(F)c2)no1`, the “activity, negative = inhibition” value was -14.9%.

In the case of `Cc1ccc(CS(=O)(=O)CCC(=O)NCCCN2CCCC2=O)cc1`, the “activity, negative = inhibition” value is 1.96%. `Cc1cc(C(F)F)n2nc(C(=O)Nc3cccnc3Cl)nc2n1`: the activity, negative = inhibition was 2.46% [at 2.29 µM]. With `C=CCn1c(SCC)nc2sc3c(c2c1=O)CCc1ccccc1-3`, the activity, negative = inhibition is -8.25% [at 2.29 µM]. For `COc1ccc(-c2cc(C(=O)NCc3cccnc3)no2)cc1OC`, the AC50 was 2.51 µM (active). As to `O=[N+]([O-])c1ccc2ncccc2c1CCc1c([N+](=O)[O-])ccc2ncccc12`, the activity, negative = inhibition is -12.1% [at 11.4 µM]. The same measure, in the same setting: to `NS(=O)(=O)c1ccc(N=Nc2c[nH]c(=O)c(O)c2)cc1` belongs -19.5% [at 11.4 µM]. Regarding `CCOc1ccc(N=C2NC(=O)C(CC(=O)O)S2)cc1` (stereo not given), the “activity, negative = inhibition” value is -1.23%. For `Cc1cccc(NC(=O)N(Cc2nc3ccccc3c(=O)[nH]2)C2CCCC2)c1`, the AC50 is 15.8 µM (active). Take `CCCCNC(=O)C1CC(=O)N(c2ccc(OC)cc2)C1c1ccc(OC)cc1` (stereo not given): the activity, negative = inhibition is 3.58% [at 2.29 µM]. As for `O=C(CSc1nnc(-c2ccccn2)n1Cc1ccco1)Nc1ccc2c(c1)OCO2`, the AC50 is 0.891 µM (active).

As for `Cc1ccccc1-c1nc(NCc2cccnc2)c2ccccc2n1`, the AC50 was 0.501 µM (active).

Take `CCCNC(=O)OC[C@@H]1O[C@H](c2ccccc2)C=C[C@@H]1Oc1ccc(OC)cc1`: the AC50 is 3.98 µM (active). Regarding `O=C(N/N=C\c1cn(-c2ccccc2)nc1-c1ccccc1)c1ccc(Br)o1`, the AC50 was 3.98 µM (active). Consider `COc1cc2c(cc1OC)CN(C(=S)Nc1ccccc1)CC2`, for which the AC50 is 12.6 µM (active).

For `Cn1c[n+](C)cc1/C=N/O`, the “activity, negative = inhibition” value was -10.6%. On to `CCCNC(=O)c1cc2c(C(F)(F)F)nn(C)c2s1`, for which the activity, negative = inhibition was 19.2% [at 2.29 µM]. In the case of `O=C(Cc1c[nH]c2ccccc12)OCC(=O)c1ccccc1`, the AC50 is 22.4 µM (active). As for `Cc1cc(C(F)F)n2ncc(C(=O)NCc3ccccc3C(F)(F)F)c2n1`, the “activity, negative = inhibition” value was 8.24%. On the same count and under the same terms, under `CN1CCc2c(sc3c2c(=O)n(-c2ccccc2)c2nncn32)C1` stands 23.3%. Regarding `C=C(NC(=O)C(=C)NC(=O)c1csc(C2=N[C@@H]3c4csc(n4)[C@@H]4NC(=O)c5csc(n5)[C@@H]([C@](C)(O)[C@H](C)O)NC(=O)[C@@H]5CSC(=N5)/C(=C/C)NC(=O)[C@@H]([C@H](C)O)NC(=O)c5csc(n5)[C@]3(CC2)NC(=O)[C@@H](C)NC(=O)C(=C)NC(=O)[C@@H](C)NC(=O)[C@@H]([C@@H](C)CC)N[C@H]2C=Cc3c([C@H](C)O)cc(nc3[C@@H]2O)C(=O)O[C@H]4C)n1)C(N)=O`, the “activity, negative = inhibition” value is -0.0029% [at 25.6 µM]. As to `CCOc1c2ccc(C(=O)NCc3cc(C(F)(F)F)cc(C(F)(F)F)c3)cc2nn1C`, the AC50 is 12.6 µM (active). In the case of `Cc1ccc(S(=O)(=O)N=Nc2c(O)[nH]c3cc(O)c(C(=O)O)cc23)cc1`, the “activity, negative = inhibition” value was -1.68% [at 11.4 µM]. For the molecule `O=C(CN1C(=O)C2C3C=CC(C3)C2C1=O)Nc1ccc2c(c1)OCCO2` (stereo not given), the AC50 was 25.1 µM (active). In the case of `O=C(Nc1cccc(F)c1)N1CC[C@@]2(CCCN(C(=O)c3cc(C(F)(F)F)cc(C(F)(F)F)c3)C2)C1`, the AC50 is 15.8 µM (active).

With `CCNc1ncc2nc(-c3ccccc3)c(=O)n(C3CC3)c2n1`, the “activity, negative = inhibition” value was -27.1%.

In the case of `CCNc1ncc2nc(-c3ccc(F)cc3)c(=O)n(-c3ccccc3)c2n1`, the “activity, negative = inhibition” value was -12.8%. On to `CN(C)c1ccc(-c2nccc(NCc3cccs3)n2)cc1`, for which the concentration at half-maximal activity (AC50) was 12.6 µM (active).

In the case of `COc1ccc(C(=O)N/N=C2/SCC(=O)N2Cc2ccc3c(c2)OCO3)cc1OC`, the AC50 was 1.12 µM (active). Regarding `COC(=O)c1c(-c2cc(OC)c(OC)c(OC)c2)c2ccnc(OCc3ncccn3)c2c(=O)n1Cc1ccnc(C)c1`, the AC50 was 15.8 µM (active).

On to `Cc1c(NC(=O)Cn2ccc([N+](=O)[O-])n2)c(=O)n(-c2ccccc2)n1C`, for which the “activity, negative = inhibition” value is 8.95%. Regarding `Cc1sc2nc(SCC(=O)C(C)(C)C)n(Cc3ccco3)c(=O)c2c1C`, the AC50 was 11.2 µM (active). For `Cc1nc(S(=O)(=O)c2cccc(Cl)c2)nc2c1CCC2`, the activity, negative = inhibition was 18.2% [at 2.29 µM]. As to `COc1ccccc1C1=NOC(COC(=O)c2ccc3ccccc3n2)C1` (stereo not given), the AC50 was 17.8 µM (active).

For the molecule `COc1ccc2[nH]cc(CCNc3cc(-c4ccccc4C(F)(F)F)ncn3)c2c1`, the concentration at half-maximal activity (AC50) was 5.01 µM (active).

In the case of `CCOc1ccc(-c2nnc3ccc(SC)nn23)cc1`, the AC50 result is “inactive”.

As for `COc1cccc(-c2cc(NCc3ccccc3)ncn2)c1`, the AC50 is 25.1 µM (active). Regarding `CCN(c1ccccc1)S(=O)(=O)c1ccc(NC(=S)NC(=O)c2ccc(Br)o2)cc1`, the “activity, negative = inhibition” value was 6.12%.

Regarding `CCn1cc(C(=O)O)c(=O)c2cc(F)c(N3CCNCC3)nc21`, the “activity, negative = inhibition” value was -15.4% [at 25.6 µM]. With `CCOc1c(Cl)cc(C(=O)Nc2ccccc2-c2ccccc2)cc1Cl`, the AC50 is 14.1 µM (active). As for `CC(=O)C1=C(NC(=O)c2ccc(F)cc2)CC2C1C2(C)C` (stereo not given), the activity, negative = inhibition is 10% [at 2.29 µM].

For the molecule `Cc1ccc(S(=O)(=O)NC(=O)c2cccn2C)cc1`, the “activity, negative = inhibition” value is 20.6%.

On to `CC1CCCC(C)N1C(=O)c1ccccc1Nc1ccc(SC(F)F)cc1` (stereo not given), for which the AC50 is 10 µM (active).

Regarding `Nc1ccccc1Nc1ccccc1`, the activity, negative = inhibition is -23.8% [at 11.4 µM]. On to `COC(=O)[C@@]1(Cc2ccc(F)cc2)[C@H]2c3cc(C(=O)N(C)C)n(CCCNc4ccc(C(F)(F)F)cc4Cl)c3C[C@H]2CN1C(=O)c1ccccc1`, for which the AC50 was 1.58 µM (active). On to `CCOC(=O)Cc1c(C)nc2c(C#N)c[nH]n2c1=O`, for which the “activity, negative = inhibition” value is -0.582%. Consider `NC(N)=Nc1nc(CCN2C(=O)c3ccccc3C2=O)cs1`, for which the “activity, negative = inhibition” value was 6.93%. `C=C(Br)CN(C)CC(=C)Br`: the “activity, negative = inhibition” value was -1.54% [at 11.4 µM]. In the case of `COc1c(F)c(F)c(C(=O)O)c(Nc2ccc(C)cc2)c1F`, the “activity, negative = inhibition” value is -28.2%.
